Screening data: PubChem BioAssay, several laboratories
Rows were chosen to be rich in hits. Some 3.7% of all compounds tested hit in one or more screens of this group.
tim10-1 inh = growth inhibitors of tim10-1 mutant yeast, primary screen, luminescence, uHTS; S. cerevisiae tim10-1 ts strain growth, BacTiter-Glo, 24 h; inhibition, % at 20 µM; 330,000 compounds, 2.2% hits; AID 463190, 2010;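 active = inhibition of at least 40%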;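 also: mutant grown at 25 °C; 0% = DMSO wells with yeast and 100% = wells holding no yeast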
PfHsp90 set2 = growth inhibition of PfHsp90-expressing yeast, primary screen, antimalarial PfHsp90 inhibitor project, S. cerevisiae, BacTiter-Glo luminescence, single point, set 2; BacTiter-Glo ATP, 48 h; yeast lacking PDR1 and PDR3 efflux regulators; inhibition, % at 9.4 µM; 310,000 compounds, 0.32% hits; AID 504621, 2011;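 active = every replicate shows inhibition above about 80%, whatever the replicate mean, limit read from the data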;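 also: 0% = DMSO neutral controls and 100% = 20 µM radicicol positive controls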
TIM10 inh = growth inhibitors of isogenic TIM10 control yeast, primary screen, counter-screen for tim10-1 yeast inhibitor project, luminescence, uHTS; inhibition, % at 10 µM; S. cerevisiae TIM10 strain growth, BacTiter-Glo luminescence, 24 h; AID 463195, 2010; 330,000 compounds, 1.4% hits;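 active = inhibition of 40% or more at the single tested concentration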;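 also: wild-type TIM10 isogenic control strain grown at permissive 25 °C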
tim23-1 inh = growth inhibitors of tim23-1 mutant yeast, primary screen, luminescence, uHTS | S. cerevisiae tim23-1 growth, BacTiter-Glo luminescence, 24 h | inhibition, % at 20 µM | 330,000 compounds, 1.3% hits | AID 463212, 2010;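 active = growth inhibition of the mutant yeast at or above 50%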;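 also: temperature-sensitive mutant grown at 25 °C; plate controls were DMSO-treated mutant yeast for no effect and medium wells lacking yeast for full effect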
Rce1 inhib = yeast Rce1p protease inhibitors, primary screen, biochemical, fluorescence, cell-free homogeneous; calls only; 290,000 compounds, 0.27% hits; yeast membranes, quenched prenylated peptide cleavage fluorescence; CAAX prenyl protease 2 (Saccharomyces cerevisiae (strain ATCC 204508 / S288c)), Q03530;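 active = fall in fluorescence gain of 50% or more versus controls, with final raw signal at or below 3038400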;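 also: plate controls were neutral control wells for no effect and wells lacking membranes for full effect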
Target sequence (Q03530 whole entry, looked up): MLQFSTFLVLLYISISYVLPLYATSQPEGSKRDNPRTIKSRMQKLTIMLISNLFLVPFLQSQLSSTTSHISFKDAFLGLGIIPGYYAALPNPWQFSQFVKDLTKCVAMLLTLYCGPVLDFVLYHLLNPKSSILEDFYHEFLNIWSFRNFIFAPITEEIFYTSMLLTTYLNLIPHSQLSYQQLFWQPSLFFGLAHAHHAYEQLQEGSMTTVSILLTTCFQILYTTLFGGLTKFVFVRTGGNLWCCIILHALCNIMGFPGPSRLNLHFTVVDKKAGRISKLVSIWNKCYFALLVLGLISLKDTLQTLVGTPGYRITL
tim10-1 confirm = growth inhibitors of tim10-1 mutant yeast, confirmation, single concentration, luminescence, S. cerevisiae; inhibition, % at 20 µM; S. cerevisiae tim10-1 ts strain growth, BacTiter-Glo, 24 h; 7,400 compounds, 56% hits; shares compounds with tim10-1 inh;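 active = inhibition of yeast growth at or above a set limit in either of two repeat tests at 20 µM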;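 also: tim10-1 mutant grown at permissive 25 °C to find synthetic lethal compounds; 0% = DMSO yeast wells and 100% = medium wells without yeast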
* = called active by the depositor; i = inactive; ? = inconclusive; · = no result shown.

SMILES	tim10-1 inh	PfHsp90 set2	TIM10 inh	tim23-1 inh	Rce1 inhib	tim10-1 confirm
O=C(O)c1ccc(S(=O)(=O)Nc2ccc(O)c(Sc3nc4ccccc4s3)c2)cc1	-9	-26	-7	16	i	·
CC(Sc1n[nH]c(N)n1)C(=O)C12CC3CC(CC(C3)C1)C2 (configuration not stated)	3	3	0	12	i	·
CN(C(=O)c1nn(C)c2c1CSc1ccccc1-2)c1ccccc1Cl	41*	-1	12	41	i	6
O=C(Nc1ccc(Nc2ccccc2)cc1)c1ccc(Cl)cc1	-30	10	-8	4	·	·
C[C@H](NS(=O)(=O)c1ccc(F)cc1)C(=O)OCC(=O)c1c(N)n(C)c(=O)n(C)c1=O	-4	2	7	-5	·	·
O=C(O)CNC(=O)c1ccc(Sc2ccccc2)c([N+](=O)[O-])c1	-5	-18	4	26	i	·
CC(C)c1csc(CN2CCN(CCc3ccccc3)C(CCO)C2)n1 (configuration not stated)	8	1	10	21	i	·
COc1ccccc1NC1CCCCC1NS(=O)(=O)c1ccc(C)cc1 (configuration not stated)	48*	-40	7	38	i	-9
Cc1cc(-c2onc(C)c2C(=O)Oc2ccc(Cl)cc2)no1	24	7	19	37	i	·
c1ccc2c(c1)c1c(c3ccccc32)CN2CCCC2C1 (configuration not stated)	·	-2	·	·	·	·
Cc1ccc(SCCC(=O)NCCSCc2ccccc2C)cc1	20	-47	17	10	i	·
O=C(O)c1ccc(/C=C/c2ccc3cccc(O)c3n2)cc1	18	-31	15	21	i	·
O=C(O)C(Cc1ccc(O)c([N+](=O)[O-])c1)N1C(=O)c2ccccc2C1=O (configuration not stated)	·	22	·	·	·	·
CCOC(=O)C(C)Oc1nc(Oc2ccccc2)nc(N(C)C)n1 (configuration not stated)	21	-13	5	36	i	·
C/C(=N\NC(=S)NCCc1ccccc1)c1ccc(O)cc1O	43*	0	30	33	i	3
CCOC(=O)c1ccc(NC(=O)c2c(NC(=O)CCC(=O)O)sc3c2CCCCC3)cc1	40*	3	28	26	i	31*
CN(C)/C=C/C(=O)c1ccc2noc(-c3ccc(F)cc3)c2c1	42*	59	9	31	i	13
CC(C)(C)c1cc(CCC(=O)NNC(=S)NC(=O)c2ccccc2)cc(C(C)(C)C)c1O	46*	-1	25	28	i	31*
Cc1ccc(S(=O)(=O)Nc2ccc(N=Nc3ccc(O)cc3)cc2)cc1	40*	-28	34	38	?	47*
COC(=O)c1sccc1NC(=O)CC1C(=O)NCCN1C(=O)c1c(F)cccc1Cl (configuration not stated)	-3	-2	-13	16	i	·
CC(C)CC(=O)NC(=S)Nc1ccccc1C(F)(F)F	41*	-10	25	47	i	28
O=C(Nc1nccs1)c1cc2c(s1)-c1ccccc1OC2	59*	26	22	25	i	5
CCc1nnc(NC(=O)c2cc(-c3ccncc3)nc3ccccc23)s1	7	1	4	17	i	·
CC(C)=CCC1=C(OCC(=O)O)C(=O)c2ccccc2C1=O	52*	-9	34	49	i	44*
COc1ccc(N2CCN(c3oc(Cc4ccccc4)nc3C#N)CC2)cc1	40*	·	12	37	i	26
SMILES	tim10-1 inh	PfHsp90 set2	TIM10 inh	tim23-1 inh	Rce1 inhib	tim10-1 confirm
Cc1ccccc1/C=C/C(=O)c1ccc([N+](=O)[O-])o1	67*	·	-8	-7	i	71*
CCOC(=O)/C=C/C(=O)OCC(=O)Nc1ccc([N+](=O)[O-])cc1	43*	-9	19	40	i	59*
Cc1[nH]n(-c2ccccc2)c(=O)c1N=Nc1c(O)cc(S(=O)(=O)N(C)C)c2ccccc12	43*	18	30	44	i	21
C=CCSC1=N/C(=C\c2cc(OCC)c(OC(C)=O)c([N+](=O)[O-])c2)C(=O)S1	42*	-9	12	27	i	25
O=C(Cc1nc2ccccc2[nH]1)c1ccc(Cl)cc1	15	-14	19	29	·	·
CCOC(=O)C1CCCN(C2=NC(=O)/C(=C/c3ccc(O)c(OCC)c3)S2)C1 (configuration not stated)	46*	6	28	40	i	26
CC12CCC(C(=O)NC(c3ccccc3)c3ccccc3)(OC1=O)C2(C)C (configuration not stated)	42*	·	21	39	i	29
Cc1ccc(/C=C2/Sc3ccccc3N(CC(=O)NCC3CCCO3)C2=O)cc1 (configuration not stated)	31	5	14	15	i	·
CNC(=O)N(c1ccccc1)c1ccccc1	13	-25	-11	1	i	·
CC(NC(=O)Nc1cccc([N+](=O)[O-])c1)(C(F)(F)F)C(F)(F)F	42*	21	22	40	·	33*
CC(Sc1nnc(NC2CCCCC2)s1)C(=O)Nc1ccc2c(c1)C(=O)c1ccccc1C2=O (configuration not stated)	42*	-8	17	23	i	19
O=C1OC(/C=C/c2ccccc2)=NC/1=C/C=C/c1ccccc1	15	9	29	29	i	·
O=C(N/C=C/n1cnc2cc(C(F)(F)F)ccc21)c1ccccc1	17	-20	2	3	i	·
CCCN(CCC)Cc1c(C(=O)N/N=C/c2ccc(Br)cc2)nnn1-c1nonc1N	21	3	7	22	·	·
O=C(NC(=S)Nc1ccc(Cl)cn1)C12CC3CC(CC(C3)C1)C2	40*	-17	31	24	i	14
CCCc1nc2c(s1)CCc1onc(-c3ccc(Cl)cc3)c1-2	-7	-1	-9	-12	i	·
COc1ccc(OC)c2sc(N3CCCCC3)nc12	43*	·	21	26	i	25
CN(C)S(=O)(=O)c1ccc2c(c1)nc(CCC(=O)NCCc1ccc(Cl)cc1)n2C	-1	2	14	11	i	·
OC(c1cccc(OCc2ccccc2)c1)c1nnc(-c2ccccc2)o1 (configuration not stated)	44*	-57	16	17	i	28
CC(=O)Nc1cccc(C(=O)/C=C/c2ccc(F)cc2)c1	41*	-12	33	21	i	31*
